{"source": "the supplement of paper PMC6555819", "data": [{"system": "PPARg:RXRa DBDmut IVT, anti-RXR (DBD mutation: RXRa K156A/R161A, NR concentration 270 nM, RXRa partner concentration 90 nM)", "test": "PBM binding z-score (relative to random genomic background probes); higher = stronger binding; sequences stand for … in GC…GCGATTGACAGCGTAGAATGAAGG", "summary_of_the_method": "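Custom Agilent 4×180K protein-binding microarrays carried double-stranded probes, each with a 34-nt variable region. These regions held direct-repeat seeds, single-nucleotide variants, half-site ablations and random human genomic background sequences. Ligand-free nuclear receptor dimers were incubated on the arrays for 1 h, antibodies against each partner (one per run) detected binding, and scanned fluorescence was regression-normalized. Binding z-scores take the random background probes as reference.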", "values": [{"sequence": "CGTCCAAGGTCATTGGAGGTCAGTGAAGACAGAT", "PBM binding z-score": 3.6}, {"sequence": "CCTTACGGGTCACTGACAGGTTATAGCGTTTGGA", "PBM binding z-score": 2.91}, {"sequence": "TAGCCTAGGTCATTCAGGGGCAAGTATAGAAAGC", "PBM binding z-score": 1.93}, {"sequence": "AGAATGAGGTTACCAAAGTTCAGGGAAACGCTTG", "PBM binding z-score": 3.96}, {"sequence": "ATATGTAGGTTATCTGGGGTCATTCAGACTAGGC", "PBM binding z-score": 7.21}, {"sequence": "GATATAGGGTCAGCTAGAGGCCAGAGTATGGAAA", "PBM binding z-score": 2.49}, {"sequence": "CCTTACGGGTCACGAGGTTGTAGCACGACGAGCG", "PBM binding z-score": 4}, {"sequence": "ATCGAAAGGTCGTGAGGTAAGTATACAGAAAGGC", "PBM binding z-score": 0.266}, {"sequence": "CCTAGCAGGCCAATCTAGGTCACTCAAGGCTTGA", "PBM binding z-score": 5.08}, {"sequence": "ACTTACGGGTCTACGAGGTTATAGCACGCGTATA", "PBM binding z-score": -0.0713}, {"sequence": "CAAACTAGGTCACAAAAGGTCAAAGTCGAATGAC", "PBM binding z-score": 8.13}, {"sequence": "CCTACTGGGCCATTCAGAGGTCAATGATCATATG", "PBM binding z-score": 4.08}, {"sequence": "CGTCCAAGGTCAATGCTAGATCAGTGAAAGCATT", "PBM binding z-score": 3.16}, {"sequence": "ATCGAAAGGTCGACCAGGTGAGTATACACCGTTT", "PBM binding z-score": 0.539}, {"sequence": "AGAATGGGGTTACCAAAGATCAGGGAAACGCTTG", "PBM binding z-score": 4.37}, {"sequence": "CCTACGGGGCCACGAAAGGTCATTGATTCAGTGA", "PBM binding z-score": 1.57}, {"sequence": "CGTCAAACTTCAACTAAGGTAACGTAAAGCACGC", "PBM binding z-score": 0.0564}, {"sequence": "CCTACTGGGCCACGAAAGGCCATTGATTCAGTGA", "PBM binding z-score": 5.23}, {"sequence": "GGAACGAGGGCATTCGAGTTCATAGCATGGCGAT", "PBM binding z-score": 2.82}, {"sequence": "TCGCCTAGGTCATGGGCCAGTATACCACGCGAAC", "PBM binding z-score": 1.88}, {"sequence": "AGAATGAGGTTACCAAAGGTCAGGGAAACGCTTG", "PBM binding z-score": 4.16}, {"sequence": "TAGCCTAGGTCATTCAGGGGCCACTATAGAAAGC", "PBM binding z-score": 2.08}, {"sequence": "AATACAGGGTCATCGTAGGTCAGAGTACGCACAG", "PBM binding z-score": 3.26}, {"sequence": "CAAACTAGGTCACAGTGGTCAAAGTCCGTGCGTA", "PBM binding z-score": 8.5}, {"sequence": "CCTACTGGGTCACGAAAGGTCATTGATTCAGTGA", "PBM binding z-score": 7.12}, {"sequence": "TCTTGTAGATCAATAGAAGTTAAGAAAGTGCGCT", "PBM binding z-score": 1.85}, {"sequence": "TACCCTAGGTCATTGGGCCAGTATAGTACGCATC", "PBM binding z-score": 3.2}, {"sequence": "AGAATGAGGTTAAACGTAGATCAGGGAAGAAAGT", "PBM binding z-score": 6.01}, {"sequence": "CCGAGTTGGTCAAGGTCACACACGCTATAGGTAC", "PBM binding z-score": 1.59}, {"sequence": "CCTACTGGACCAAGGTCATTGATCAGTCAAAGCA", "PBM binding z-score": 2.03}, {"sequence": "CCTAGTTGGTCAAGGTCACATACGCTATAGGTAC", "PBM binding z-score": 2.23}, {"sequence": "ATCTCTAGGTTAAGATAGTTCAGTGAATGCAAAT", "PBM binding z-score": 3.33}, {"sequence": "AGAATGAGGTTAAGTTCAGGGAAACAGAATACAT", "PBM binding z-score": 3.13}, {"sequence": "TAGCCTAGTTCATGCGGGCCAGTATAGTGTCGGC", "PBM binding z-score": 0.864}, {"sequence": "TAGCCTAGGTCATGGGCCAGTGTACCACGCGAAC", "PBM binding z-score": 1.74}, {"sequence": "ATATGTAGGTTAACTGGGGTCATTCAGACTAGGC", "PBM binding z-score": 7.59}, {"sequence": "CCTTACGGGTCAAGGTTATAGCCCGGGTGGTACG", "PBM binding z-score": 1.8}, {"sequence": "CGTCCAAGGTCATATGAGGTCAGTGAAGACAGAT", "PBM binding z-score": 3.46}, {"sequence": "TAGCCTAGGTCGTTCAGGGGCCAGTATAGAAAGC", "PBM binding z-score": -0.258}, {"sequence": "TAGCCTAGGTCATGCGGGCCAATATAGTGTCGGC", "PBM binding z-score": 1.58}]}]}
